Assay outcomes: PubChem BioAssay, The Scripps Research Institute Molecular Screening Center
The list is not random: actives were taken first. Their share in the collection is about 1.1%.
COUP-TFII inh – blocks human COUP-TFII nuclear receptor; P24468; HEK293T NGFI-A luciferase reporter, luminescence; inhibition, % at 8.6 µM; 370,000 compounds, 0.7% hits;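 active = inhibition above a per-plate cutoff, mean inhibition of test wells between control levels plus 3 SD, cut at about 38% in these data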;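 note: cells cotransfected with COUP-TFII expression vector driving the NGFI-A reporter; 0% = median of COUP-TF2 test wells and 100% = reporter-only cells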
LRH-1 inv ag – suppresses constitutive activity of human LRH-1; inhibition, % at 3.6 µM; O00482; HEK293T StAR-luciferase reporter, LRH-1 transfected, 24 h; AID 602396; 360,000 compounds, 0.13% hits;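 active = inhibition above the mean inhibition of all tested compounds plus 3 SD, cut at about 73% in these data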;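 note: 0% = DMSO wells and 100% = reporter-only cells lacking LRH-1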
NCOA3 inh – human NCOA3 inhibition | Q9Y6Q9 | HEK293 GAL4-SRC3 luciferase reporter, luminescence | inhibition, % at 3.6 µM | 360,000 compounds, 0.17% hits | AID 588352;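 active = inhibition above a per-campaign cutoff, the mean of all compounds plus 3 SD, cut at about 60% in these data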;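 note: 0% = DMSO-treated cells and 100% = gossypol-treated cells at 36 µM; higher means less SRC3-driven luciferase light from the GAL4 reporter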
NCOA1 inh – human NCOA1 inhibition | Q15788 | AID 588354 | inhibition, % at 3.6 µM | 360,000 compounds, 0.12% hits | HEK293 GAL4-SRC1 luciferase reporter, luminescence;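 active = inhibition above the campaign mean plus 3 SD, with each screening campaign given its own cutoff, cut at about 60% in these data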;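 note: 0% = DMSO treated cells and 100% = gossypol at 36 µM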
GalR3 antagonist – antagonists of human GalR3. inhibition, % at 3 µM. HEK293 GalR3-CNG cAMP membrane potential fluorescence; galR3 body fused to GalR1 C-terminus. O60755. AID 651719. 360,000 compounds, 0.44% hits;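 active = inhibition above the screen-wide average plus 3 SD, cut at about 13% in these data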;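 note: forskolin and galanin both at EC90 stimulate the cells; cAMP rise reported by CNG channel membrane potential dye signal; 0% = forskolin plus galanin with DMSO and 100% = forskolin alone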
Target sequence (O60755 1-299 limits assumed): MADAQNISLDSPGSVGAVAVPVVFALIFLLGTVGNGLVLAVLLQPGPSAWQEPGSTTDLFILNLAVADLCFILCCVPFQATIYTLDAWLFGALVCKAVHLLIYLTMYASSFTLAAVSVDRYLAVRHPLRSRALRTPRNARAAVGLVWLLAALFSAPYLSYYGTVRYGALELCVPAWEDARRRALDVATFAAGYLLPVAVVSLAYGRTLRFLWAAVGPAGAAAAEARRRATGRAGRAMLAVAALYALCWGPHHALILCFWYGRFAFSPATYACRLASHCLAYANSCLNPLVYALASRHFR
NCOA2 inhibitor – human SRC2 (NCOA2) inhibition; 370,000 compounds, 0.17% hits; inhibition, % at 9 µM; HEK293 GAL4-SRC2 luciferase reporter, luminescence; Q15596;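 active = inhibition above the mean inhibition of all tested compounds plus 3 SD, set per campaign, cut at about 52% in these data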;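 note: 0% = DMSO treated cells and 100% = cells given Gossypol at 36 µM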
VP16 Luc counter – VP16 inhibition counter-screen for COUP-TFII | shares compounds with COUP-TFII inh | HEK293 Gal4-VP16 luciferase reporter, luminescence | inhibition, % at 8.5 µM | 2,500 compounds, 25% hits | AID 687007; in the data active = inhibition above about 13%
NR2F2 inh conf – COUP-TFII (NR2F2) inhibition, confirmation assay; shares compounds with COUP-TFII inh; HEK293 NGFI-A luciferase reporter, luminescence; inhibition, % at 8.5 µM; 2,500 compounds, 45% hits;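 active = mean inhibition over three repeats above a set limit taken from the earlier primary screen, cut at about 38% in these data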;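 note: 100% = cells given the luciferase reporter alone without the COUP-TF2 vector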
* hit, by the source's call.

Screening CC1=CC2OC3CC4OC(=O)C=CC=CC(C(C)O)OCC(O)C5(C)OC5C(=O)OCC2(CC1O)C4(C)C31CO1 (centres undefined) returned COUP-TFII inh 92*, LRH-1 inv ag 98*, NCOA3 inh 93*, NCOA1 inh 96*, GalR3 antagonist -5, NCOA2 inhibitor 65*, VP16 Luc counter 19* and NR2F2 inh conf 89*.
For CC12CC[C@H]3[C@@H](CCC4(O)C[C@H](O)CCC34/C=N/NC(=O)c3ccccc3Cl)C1(O)CCC2C1=CC(=O)OC1 (some centres undefined) the results were COUP-TFII inh 7, LRH-1 inv ag -1, NCOA3 inh 11, NCOA1 inh 8, GalR3 antagonist 3 and NCOA2 inhibitor -19.
Screening O=C1NC2C(=CC(O)C(O)C2O)c2cc3c(cc21)OCO3 (centres undefined) returned COUP-TFII inh 78*, LRH-1 inv ag 97*, NCOA3 inh 91*, NCOA1 inh 94*, GalR3 antagonist -2, NCOA2 inhibitor 75*, VP16 Luc counter 11 and NR2F2 inh conf 58*.
For COC(=O)C1=C(c2ccc(-c3ccccc3)c(F)c2)C[C@@H]2CC[C@H]1N2C(=O)N1CCCCC1 the results were COUP-TFII inh 64*, LRH-1 inv ag 38, NCOA3 inh 43, NCOA1 inh 14, GalR3 antagonist -9, NCOA2 inhibitor 45, VP16 Luc counter 20* and NR2F2 inh conf 54*.
O=C1NC(=O)C2(CCCC2)C(=O)N1 was read as COUP-TFII inh 4, LRH-1 inv ag -4, NCOA3 inh -2, NCOA1 inh 9, GalR3 antagonist -4 and NCOA2 inhibitor 1.
For O=C(Nc1cc(Cl)cc(Cl)c1)N1Cc2ccccc2-n2nncc2C1 the results were COUP-TFII inh 2, LRH-1 inv ag -12, NCOA3 inh -8, NCOA1 inh -5, GalR3 antagonist -6 and NCOA2 inhibitor 5.
`C[C@@H]1O[C@@H](O[C@H]2C[C@@H](O)[C@]3(CO)[C@@H]4C(CC[C@]3(O)C2)[C@@]2(O)CC[C@H](C3COC(=O)C3)[C@@]2(C)C[C@H]4O)[C@H](O)[C@H](O)[C@H]1O` (some centres undefined) gave COUP-TFII inh 64*, LRH-1 inv ag 99*, NCOA3 inh 67*, NCOA1 inh 49, GalR3 antagonist 16*, NCOA2 inhibitor 3, VP16 Luc counter 14* and NR2F2 inh conf 58*.
`COc1cc2c(cc1OC)C13CCN4CC5=CCOC6CC(=O)N2C1C6C5C3C4` (centres undefined) (tested in a mixture with another compound) gave COUP-TFII inh 1, LRH-1 inv ag 17, NCOA3 inh 0, NCOA1 inh 7, GalR3 antagonist 4 and NCOA2 inhibitor 16.
O=c1ccc2c(O)c3ccoc3cc2o1 was read as COUP-TFII inh 15, LRH-1 inv ag 11, NCOA3 inh -9, NCOA1 inh -1, GalR3 antagonist 0 and NCOA2 inhibitor -17.
Screening CC1CCOC(=O)C=CC=CC(=O)OC2CC3OC4C5OC5(C)C(O)CC4(COC(=O)C1O)C2(C)C31CO1 (centres undefined) returned COUP-TFII inh 92*, LRH-1 inv ag 98*, NCOA3 inh 93*, NCOA1 inh 96*, GalR3 antagonist -6, NCOA2 inhibitor 73*, VP16 Luc counter 23* and NR2F2 inh conf 89*.
